Assay [1] is described as follows: ATG_GRE_CIS: Attagene CIS-FACTORIAL HepG2 Assay for human Glucocorticoid Response Elements (GRE) (AID 2282947). The conditions noted are these: HepG2 GRE cis-reporter, Attagene multiplex mRNA; actives raise or lower the signal. The gist of the method:
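Reporter transcripts read by RT-PCR with capillary electrophoresis fluorescence after a 24 h chemical exposure of HepG2 cells transiently transfected with multiple cis-element reporter units. Gain or loss fitted against DMSO.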

The nature of assay [2]: ATG_M_32_CIS: Attagene CIS-FACTORIAL HepG2 Assay for M32 Transcription Factor (Internal Marker) (AID 2282949).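 Note: background control marker of the multiplexed CIS panel rather than a real target.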 The conditions noted are these: HepG2 Attagene cis-factorial M32 reporter, mRNA; actives raise or lower the signal. The gist of the method: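 HepG2 transfectants (cis-regulated reporter transcription units) dosed 24 h. Reporter mRNA by RT-PCR plus CE, analysed as gain or loss relative to DMSO.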

Assay [3] can be described thus: ATG_M_06_CIS: Attagene CIS-FACTORIAL HepG2 Assay for M06 Transcription Factor (Internal Marker) (AID 2282950). The conditions noted are these: HepG2 Attagene CIS-FACTORIAL M06 internal marker reporter; actives raise or lower the signal. The gist of the method: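 Fluorescence-labelled RT-PCR products from cis-promoter reporter units, cut with HpaI and resolved by capillary electrophoresis, give the signal. Cells are human HepG2, dosed for 24 h. Serves as background control, fitted relative to DMSO.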

Assay [4] concerns the target Hypoxia-inducible factor 1-alpha (Homo sapiens) (UniProt Q16665). Kind of assay: ATG_HIF1a_CIS: Attagene CIS-FACTORIAL HepG2 Assay for human Hypoxia Inducible Factor 1 (HIF1A) (AID 2282951). The conditions noted are these: HepG2 Attagene cis-factorial HIF1a reporter transcription; actives raise or lower the signal. The gist of the method: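 Measures endogenous transcription-factor activity through cis-regulated reporter mRNA in HepG2. Cells dosed 24 h; transcripts quantified by RT-PCR with 6-FAM-labelled products separated by capillary electrophoresis; DMSO serves as negative control.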

For assay [5], the target named is Hepatocyte nuclear factor 6 (Homo sapiens) (UniProt Q9UBC0). The experiment in a line: ATG_HNF6_CIS: Attagene CIS-FACTORIAL HepG2 Assay for human Hepatocyte Nuclear Factor 6 (HNF6) (AID 2282952). The conditions noted are these: HepG2 Attagene cis-factorial HNF6 reporter transcription; actives raise or lower the signal. The gist of the method:
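Endogenous factor activity read in transiently transfected HepG2 via promoter-regulated reporter transcripts. RNA harvested 24 h post-dosing, reverse-transcribed, PCR-amplified, FAM-labelled, HpaI-digested and resolved by capillary electrophoresis; fitted in both directions against DMSO.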

A short description of assay [6]: ATG_MRE_CIS: Attagene CIS-FACTORIAL HepG2 Assay for human Metal Responsive Element (MRE) (AID 2282954). The conditions noted are these: HepG2 MRE cis-reporter transcription, Attagene multiplex; actives raise or lower the signal. The gist of the method:
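Endogenous MRE-dependent transcription read as reporter mRNA in transiently transfected human HepG2 cells at 24 h. RNA reverse-transcribed, PCR-amplified, labelled and resolved by capillary electrophoresis; gain or loss relative to DMSO.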

The nature of assay [7]: ATG_PBREM_CIS: Attagene CIS-FACTORIAL HepG2 Assay for human Phenobarbital-responsive Enhancer Module (PBREM) (AID 2282955). The conditions noted are these: HepG2 PBREM cis-reporter, Attagene multiplexed transcription; actives raise or lower the signal. The gist of the method:
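Fluorescence of labelled reporter cDNA fragments, resolved by capillary electrophoresis, gives mRNA induction in transfected HepG2 cells treated for 24 h; DMSO serves as negative control and baseline.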

The target in assay [8] is Paired box protein Pax-6 (Homo sapiens) (UniProt P26367). Kind of assay: ATG_Pax6_CIS: Attagene CIS-FACTORIAL HepG2 Assay for human Paired Box 6 (PAX6) (AID 2282956). The conditions noted are these: HepG2 CIS-FACTORIAL PAX6 reporter transcription, RNA readout; actives raise or lower the signal. The gist of the method:
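Fluorescent RT-PCR products separated by capillary electrophoresis report PAX6-linked promoter mRNA in HepG2 cells 24 h post-dose. Curves fitted bidirectionally, DMSO as negative control.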

A short description of assay [9]: ATG_PXRE_CIS: Attagene CIS-FACTORIAL HepG2 Assay for human Pregnane X Receptor Element (PXRE) (AID 2282957). The conditions noted are these: HepG2 Attagene CIS-FACTORIAL PXRE reporter, mRNA; actives raise or lower the signal. The gist of the method: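 Reporter transcripts under endogenous PXR-responsive cis-regulation quantified from total RNA of transfected HepG2 cells 24 h post-dosing, via RT-PCR with fluorescent primer extension and capillary electrophoresis. Gain or loss of signal fitted against DMSO baseline.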

Assay [10] can be described thus: ATG_PPRE_CIS: Attagene CIS-FACTORIAL HepG2 Assay for human Peroxisome Proliferator-activated Response Element (PPRE) (AID 2282958). The conditions noted are these: HepG2 PPRE cis-element reporter, Attagene transcription factor profiling; actives raise or lower the signal. The gist of the method: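 Cells are first transfected transiently with the multiplexed reporter library, then dosed for 24 h. Total RNA is reverse-transcribed, amplified, fluorescently end-labeled and HpaI-cut before capillary electrophoresis; activity is fitted bidirectionally against DMSO controls.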

Assay [11] in a line: ATG_RORE_CIS: Attagene CIS-FACTORIAL HepG2 Assay for human RAR-related Orphan Receptor Element (RORE) (AID 2282959). The conditions noted are these: HepG2 Attagene cis-factorial RORE reporter, mRNA; actives raise or lower the signal. The gist of the method:
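Cells were HepG2 carrying transfected cis-regulated reporter constructs, dosed for 24 hours. Total RNA was reverse-transcribed and reporter cDNA amplified, fluorescently labeled and sized by capillary electrophoresis. Activity was fitted bidirectionally relative to DMSO.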

Assay [12] in a line: ATG_Sox_CIS: Attagene CIS-FACTORIAL HepG2 Assay for human SRY-box transcription factor (SOX) (AID 2282960). The conditions noted are these: HepG2 Attagene cis-factorial SOX reporter, mRNA; actives raise or lower the signal. The gist of the method:
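Transient MRTU transfection of HepG2; 24 h compound incubation; TriZol RNA, oligo(dT) RT, PCR, 6-FAM primer extension, HpaI cut, CE. Bidirectional fit, DMSO = baseline.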

For assay [13], the target named is Transcription factor Sp1 (Homo sapiens) (UniProt P08047). The experiment in a line: ATG_Sp1_CIS: Attagene CIS-FACTORIAL HepG2 Assay for human Specificity Protein 1 (Sp1) (AID 2282961). The conditions noted are these: HepG2 Sp1 cis-reporter transcription, actives raise or lower the signal. The gist of the method:
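Endogenous Sp1 activity was gauged in human liver HepG2 cells bearing transfected reporter units under a cis-regulating promoter. After 24 h dosing, reporter mRNA was quantified by RT-PCR with capillary electrophoresis, and activity fitted bidirectionally versus DMSO.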

A short description of assay [14]: ATG_SREBP_CIS: Attagene CIS-FACTORIAL HepG2 Assay for human Sterol Regulatory Element Binding (SREBP) (AID 2282962). The conditions noted are these: HepG2 Attagene cis-factorial SREBP reporter, mRNA; actives raise or lower the signal. The gist of the method: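 Endogenous factor activity is measured in HepG2 through multiplexed reporter units under cis-element control. Following a 24 h incubation, reporter transcripts are reverse-transcribed, PCR-amplified and sized by capillary electrophoresis; activity is fitted in both directions relative to DMSO.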

Assay [15] in a line: ATG_TA_CIS: Attagene CIS-FACTORIAL HepG2 Assay for human TA Basal Promoter (AID 2282964). The conditions noted are these: HepG2 Attagene CIS-factorial TA basal promoter reporter; actives raise or lower the signal. The gist of the method:
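Multiplexed mRNA reporter assay, HepG2, 24 h. Reporter cDNA amplified, 6-FAM primer-extended, HpaI-cut, CE-sized; DMSO = negative control and baseline.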

A short description of assay [16]: ATG_TCF_b_cat_CIS: Attagene CIS-FACTORIAL HepG2 Assay for human T-Cell-Factor with beta-catenin (TCF/b-cat) (AID 2282965). The conditions noted are these: HepG2 TCF/beta-catenin cis-reporter transcription, actives raise or lower the signal. The gist of the method: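 Measured: reporter mRNA in HepG2 transiently transfected with cis-promoter reporter units, 24 h after chemical addition. Fitting was bidirectional, DMSO as negative control.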

The target of assay [17] is Signal transducer and activator of transcription 3 (Homo sapiens) (UniProt P40763). Kind of assay: ATG_STAT3_CIS: Attagene CIS-FACTORIAL HepG2 Assay for human Signal Transducer and Activator of Transcription 3 (STAT3) (AID 2282963). The conditions noted are these: HepG2, Attagene cis-factorial STAT3 reporter transcription; actives raise or lower the signal. The gist of the method: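 Readout is reporter transcript quantified by RT-PCR and capillary electrophoresis, with 6-FAM primer extension and HpaI digestion. Total RNA is taken 24 h after dosing transiently transfected HepG2 carrying cis-regulated reporter units. Bidirectional fit against DMSO.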

For assay [18], the target named is Heat shock factor protein 1 (Homo sapiens) (UniProt Q00613). The experiment in a line: ATG_HSE_CIS: Attagene CIS-FACTORIAL HepG2 Assay for human Heat Shock Transcription Factor 1 (HSE) (AID 2282953). The conditions noted are these: HepG2 HSE cis-reporter, Attagene RNA transcription; actives raise or lower the signal. The gist of the method:
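After a 24 h incubation with test chemical, transfected HepG2 cells were harvested for RNA; reporter transcripts were measured by RT-PCR and capillary electrophoresis. Values reflect gain or loss of signal relative to DMSO.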

Assay [19] is described as follows: ATG_ISRE_CIS: Attagene CIS-FACTORIAL HepG2 Assay for human Interferon Regulatory Factor 1 (IRF1) binding to an Interferon-Stimulated Response Element (ISRE) (AID 2282948). The conditions noted are these: HepG2 ISRE cis-reporter (Attagene), mRNA transcription readout; actives raise or lower the signal. The gist of the method:
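Multiplexed mRNA reporter readout in human liver HepG2 cells: cis-element-driven reporters transfected, compound added for 24 h, transcripts amplified, fluorescently labelled and sized by capillary electrophoresis; curve fitting bidirectional against DMSO.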

Active and inactive are the calls of the source. Rule for the calls: active = hit-call score of the fitted dose curve at least 0.9, where 1 is the maximum; inactive = score below 0.9.

Usually AC50 stands for the concentration giving half of the maximal activity seen.

Chain of Hepatocyte nuclear factor 6 (Homo sapiens) (Q9UBC0 whole entry, looked up): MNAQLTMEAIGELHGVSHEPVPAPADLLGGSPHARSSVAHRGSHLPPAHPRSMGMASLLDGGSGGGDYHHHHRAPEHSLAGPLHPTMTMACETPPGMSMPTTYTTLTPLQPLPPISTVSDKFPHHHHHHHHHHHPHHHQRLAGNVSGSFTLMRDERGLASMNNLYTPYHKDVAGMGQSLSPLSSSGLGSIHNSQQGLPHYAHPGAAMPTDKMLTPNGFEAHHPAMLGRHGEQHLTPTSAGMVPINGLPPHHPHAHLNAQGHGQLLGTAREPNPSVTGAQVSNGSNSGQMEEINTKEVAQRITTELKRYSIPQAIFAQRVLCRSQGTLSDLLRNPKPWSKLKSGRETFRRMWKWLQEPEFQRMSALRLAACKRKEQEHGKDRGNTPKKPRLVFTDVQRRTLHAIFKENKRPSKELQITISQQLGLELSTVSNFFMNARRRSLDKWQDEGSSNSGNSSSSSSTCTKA
Chain of Heat shock factor protein 1 (Homo sapiens) (Q00613 whole entry, looked up): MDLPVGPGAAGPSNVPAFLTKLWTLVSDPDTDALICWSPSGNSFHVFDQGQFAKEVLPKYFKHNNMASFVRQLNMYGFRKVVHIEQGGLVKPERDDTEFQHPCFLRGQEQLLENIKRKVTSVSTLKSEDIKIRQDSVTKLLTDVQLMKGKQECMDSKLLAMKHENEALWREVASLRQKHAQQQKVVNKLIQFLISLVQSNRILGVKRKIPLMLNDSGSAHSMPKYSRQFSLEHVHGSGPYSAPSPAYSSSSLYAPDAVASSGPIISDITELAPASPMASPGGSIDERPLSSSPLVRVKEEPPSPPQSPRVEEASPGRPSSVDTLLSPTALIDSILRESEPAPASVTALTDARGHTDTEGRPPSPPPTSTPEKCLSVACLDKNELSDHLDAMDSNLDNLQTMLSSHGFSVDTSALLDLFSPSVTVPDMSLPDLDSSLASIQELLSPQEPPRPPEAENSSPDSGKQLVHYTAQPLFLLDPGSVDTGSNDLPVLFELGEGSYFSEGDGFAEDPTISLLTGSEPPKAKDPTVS
Chain of Paired box protein Pax-6 (Homo sapiens) (P26367 whole entry, looked up): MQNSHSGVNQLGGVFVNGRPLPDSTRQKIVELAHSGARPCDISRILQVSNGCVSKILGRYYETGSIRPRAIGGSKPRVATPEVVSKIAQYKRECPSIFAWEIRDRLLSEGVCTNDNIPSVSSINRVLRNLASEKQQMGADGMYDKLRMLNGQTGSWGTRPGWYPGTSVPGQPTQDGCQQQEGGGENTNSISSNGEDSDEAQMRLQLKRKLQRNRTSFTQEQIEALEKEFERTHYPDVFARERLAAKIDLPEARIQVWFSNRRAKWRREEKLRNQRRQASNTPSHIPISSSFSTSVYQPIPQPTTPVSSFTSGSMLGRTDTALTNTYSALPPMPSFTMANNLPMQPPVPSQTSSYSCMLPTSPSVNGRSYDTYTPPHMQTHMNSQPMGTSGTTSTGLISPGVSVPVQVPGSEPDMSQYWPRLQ
Chain of Transcription factor Sp1 (Homo sapiens) (P08047 whole entry, looked up): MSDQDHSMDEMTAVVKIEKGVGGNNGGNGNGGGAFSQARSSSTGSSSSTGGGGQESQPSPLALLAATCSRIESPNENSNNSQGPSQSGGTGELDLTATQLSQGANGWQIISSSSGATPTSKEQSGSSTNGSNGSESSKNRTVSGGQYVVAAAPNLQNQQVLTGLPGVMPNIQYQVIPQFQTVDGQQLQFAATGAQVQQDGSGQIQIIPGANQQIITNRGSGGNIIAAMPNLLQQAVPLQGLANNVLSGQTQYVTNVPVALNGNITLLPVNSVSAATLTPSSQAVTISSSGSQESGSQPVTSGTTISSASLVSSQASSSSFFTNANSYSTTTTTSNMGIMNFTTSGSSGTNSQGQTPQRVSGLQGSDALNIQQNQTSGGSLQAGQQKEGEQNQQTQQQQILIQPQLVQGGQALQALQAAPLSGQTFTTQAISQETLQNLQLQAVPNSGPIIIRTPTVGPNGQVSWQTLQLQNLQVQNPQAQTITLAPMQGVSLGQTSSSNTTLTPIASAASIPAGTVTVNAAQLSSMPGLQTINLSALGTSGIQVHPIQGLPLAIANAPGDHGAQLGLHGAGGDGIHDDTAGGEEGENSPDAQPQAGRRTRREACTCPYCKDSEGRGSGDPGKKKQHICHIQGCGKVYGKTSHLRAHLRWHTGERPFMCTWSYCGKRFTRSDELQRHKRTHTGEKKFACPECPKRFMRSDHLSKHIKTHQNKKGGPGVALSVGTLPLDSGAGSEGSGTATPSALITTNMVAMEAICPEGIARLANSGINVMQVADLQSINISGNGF
Chain of Hypoxia-inducible factor 1-alpha (Homo sapiens) (Q16665 whole entry, looked up): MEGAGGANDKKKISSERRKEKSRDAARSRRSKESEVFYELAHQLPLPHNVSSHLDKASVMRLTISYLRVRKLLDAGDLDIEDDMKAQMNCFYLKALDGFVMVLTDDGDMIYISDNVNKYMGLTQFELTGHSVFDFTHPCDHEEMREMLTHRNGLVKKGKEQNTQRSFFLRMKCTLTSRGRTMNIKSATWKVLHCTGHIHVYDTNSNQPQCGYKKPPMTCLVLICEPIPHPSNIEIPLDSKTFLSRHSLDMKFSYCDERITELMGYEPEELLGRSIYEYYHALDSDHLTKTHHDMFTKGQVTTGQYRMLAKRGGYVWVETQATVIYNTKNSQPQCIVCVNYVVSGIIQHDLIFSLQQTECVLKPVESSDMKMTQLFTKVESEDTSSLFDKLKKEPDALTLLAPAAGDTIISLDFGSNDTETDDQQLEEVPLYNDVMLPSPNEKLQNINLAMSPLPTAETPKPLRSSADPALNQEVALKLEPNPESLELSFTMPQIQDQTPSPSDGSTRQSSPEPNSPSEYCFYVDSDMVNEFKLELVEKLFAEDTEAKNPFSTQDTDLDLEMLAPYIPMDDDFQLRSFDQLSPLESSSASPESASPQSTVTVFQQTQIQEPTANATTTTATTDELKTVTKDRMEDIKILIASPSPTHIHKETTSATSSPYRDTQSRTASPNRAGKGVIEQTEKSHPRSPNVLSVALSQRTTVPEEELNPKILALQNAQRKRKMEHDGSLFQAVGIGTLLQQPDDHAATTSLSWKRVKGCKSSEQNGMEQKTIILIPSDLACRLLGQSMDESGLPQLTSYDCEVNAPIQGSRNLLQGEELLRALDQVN
Chain of Signal transducer and activator of transcription 3 (Homo sapiens) (P40763 whole entry, looked up): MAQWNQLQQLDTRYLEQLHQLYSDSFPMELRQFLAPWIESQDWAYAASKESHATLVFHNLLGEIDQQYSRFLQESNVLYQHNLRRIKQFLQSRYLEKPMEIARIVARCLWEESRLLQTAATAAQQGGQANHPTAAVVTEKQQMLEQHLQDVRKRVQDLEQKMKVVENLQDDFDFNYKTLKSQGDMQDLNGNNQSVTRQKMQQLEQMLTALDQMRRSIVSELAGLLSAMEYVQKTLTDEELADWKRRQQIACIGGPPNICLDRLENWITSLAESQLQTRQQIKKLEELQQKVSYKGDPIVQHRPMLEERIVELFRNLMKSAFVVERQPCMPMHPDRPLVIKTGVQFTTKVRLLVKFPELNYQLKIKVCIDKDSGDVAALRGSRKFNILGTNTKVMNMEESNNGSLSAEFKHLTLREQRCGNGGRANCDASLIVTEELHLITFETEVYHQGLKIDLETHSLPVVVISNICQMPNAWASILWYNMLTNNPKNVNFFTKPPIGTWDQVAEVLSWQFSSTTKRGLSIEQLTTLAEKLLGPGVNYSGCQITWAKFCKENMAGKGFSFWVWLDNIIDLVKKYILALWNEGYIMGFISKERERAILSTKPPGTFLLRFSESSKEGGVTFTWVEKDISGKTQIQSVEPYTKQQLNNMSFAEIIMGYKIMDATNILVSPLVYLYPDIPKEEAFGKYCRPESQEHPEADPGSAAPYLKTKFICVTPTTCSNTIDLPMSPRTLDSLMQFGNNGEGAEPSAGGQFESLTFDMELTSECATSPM

Regarding `CC/C=C\CC/C=C/CO`, the compound was called inactive in assay [1], in [2], in assay [3], in assay [4], in [5] and in assay [6]. The outcome in assay [7], in assay [8], in [10], in assay [11], in assay [12] and in assay [13] was inactive. For the same compound, the compound was called inactive in assay [14], in assay [15] and in assay [16]. In addition, the AC50 in assay [9] is 27.3 µM (active).
Regarding `Cc1occc(=O)c1OC(=O)C(C)C`, the compound was classed as inactive in assay [1], in [2], in assay [4], in [5], in [6] and in assay [7]. Besides, the call in assay [8], in [9], in assay [11], in assay [12], in assay [13] and in assay [14] was inactive. In addition, the result in assay [17], in assay [15] and in assay [16] was inactive.
In the case of `C=C(C)CNCC`, the call in assay [1], in assay [2], in assay [3], in assay [4], in assay [5] and in assay [18] was inactive. Besides, the compound was classed as inactive in [6], in assay [7], in assay [10], in assay [11], in [12] and in [13]. Also, the call in assay [14], in assay [17] and in assay [16] was inactive. Besides, in [9], the AC50 is 52.9 µM (active).
Take `C=C(C)[C@@H]1CC=C(C)C(=O)C1`: the outcome in assay [1], in assay [2], in assay [3], in [4], in assay [5] and in assay [18] was inactive. The outcome in assay [6], in [8], in [11], in assay [13], in assay [14] and in [17] was inactive. The result in assay [15] and in assay [16] was inactive. In assay [9], the AC50 was 25.5 µM (active).
Consider `O=CN1CCOCC1`, for which the outcome in assay [19], in [2], in [3], in assay [5], in [18] and in assay [6] was inactive. Also, the compound was called inactive in [8], in [9], in assay [10], in assay [11], in assay [12] and in assay [13]. In addition, the result in [14], in assay [17], in assay [15] and in [16] was inactive. The AC50 in [4] was 51.7 µM (active).
In the case of `C=C(C)C(=O)OCCOCCOCCOCCOC(=O)C(=C)C`, the result in assay [19], in assay [2], in [3], in [4], in [5] and in assay [18] was inactive. In addition, the outcome in [6], in assay [7], in assay [11], in assay [12], in [13] and in assay [14] was inactive. Moreover, the compound was called inactive in assay [17] and in [15]. Moreover, the AC50 in assay [9] is 35.3 µM (active).
Take `CN(C)c1ccncc1`: the result in [19], in [2], in [3], in [4], in [5] and in [18] was inactive. The compound was called inactive in assay [6], in assay [7], in assay [8], in [11], in assay [12] and in [13]. Besides, the compound was classed as inactive in [14], in assay [17], in assay [15] and in assay [16]. Besides, the AC50 in [9] was 71.6 µM (active).
On to `CC(C)(C)C1=CC(=O)C(C(C)(C)C)=CC1=O`, for which the AC50 was 71.2 µM (active) in assay [19]; 33.3 µM (active) in assay [4]; 78.1 µM (active) in [5]; 97.3 µM (active) in assay [18]; 50 µM (active) in assay [6]; 61.5 µM (active) in assay [8]. For the same compound, the figures for the AC50 in assay [9], in assay [14] and in [16] were 1.29 µM (active), 25.7 µM (active) and 50 µM (active), respectively. The call in assay [2], in [3], in assay [7], in assay [11], in assay [12] and in assay [13] was inactive. For the same compound, the result in [17] and in assay [15] was inactive.

(Values after PubChem BioAssay (EPA / NIEHS).)
